According to PubChem BioAssay (Tox21):
Inconclusive results are not listed. Activity calls are given as the source filed them. Unless noted, calls come from the whole dose curve; as a rule, active = well fitted curve in the direction sought with a large enough effect in the repeat runs; inconclusive = weak or mixed curves; inactive = no such curve, though single readings can be large; an effect the other way counts as inactive or inconclusive.

Key:
[1] = qHTS assay to identify small molecule agonists of the peroxisome proliferator-activated receptor delta (PPARd) signaling pathway - cell viability counter screen (AID 743211); conditions: PPARd-bla HEK293H viability, CellTiter-Glo luminescence, 17 h; series mostly up to 62.6 µM; note: nearly all actives have a fitted effect of over 55% in size; note: potency is the fitted concentration of half-maximal effect
In short: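 HEK293H PPARd-bla, 3000 cells/well; 5 h preincubation 37C/5% CO2; cpd in DMSO, 17 h 37C; B/G FRET substrate 2 h RT; CellTiter-Glo 30 min RT, luminescence.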

[2] = target: Peroxisome proliferator-activated receptor delta (Homo sapiens) (UniProt Q03181); assay: qHTS assay to identify small molecule agonists of the peroxisome proliferator-activated receptor delta (PPARd) signaling pathway (AID 743212; calls by dose curve;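 note: HEK293H cells with PPARd UAS beta-lactamase reporter GeneBLAzer system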; note: potency is the fitted concentration of half-maximal effect); conditions: HEK293H PPARd-UAS-bla, beta-lactamase FRET ratio, 17 h; series mostly up to 62.6 µM
In short: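 Steps: seed PPARd-bla HEK293H cells; incubate 5 h, 37 C, 5% CO2; add compounds in DMSO; incubate, 37 C; add LiveBLAzer B/G FRET substrate; hold 2 h at room temperature; measure fluorescence.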

[3] = qHTS assay to identify small molecule agonists of the farnesoid-X-receptor (FXR) signaling pathway - cell viability counter screen (AID 743218); conditions: FXR-bla HEK293T viability, CellTiter-Glo luminescence, 16 h; series mostly up to 62.6 µM; note: nearly all actives have a fitted effect of over 45% in size; note: potency is the fitted concentration of half-maximal effect
In short: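 Viability of FXR-bla HEK 293T cells is measured by ATP-based CellTiter-Glo luminescence following 16 h compound treatment at 37 C and a prior 2 h room-temperature beta-lactamase substrate step.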

[4] = qHTS assay to identify small molecule antagonists of the farnesoid-X-receptor (FXR) signaling pathway - cell viability counter screen (AID 743221; active = well fitted cell-killing curve with a large enough effect in the repeat runs, not every such curve was filed as active; note: nearly all actives have a fitted effect of over 50% in size; note: potency is the fitted concentration of half-maximal effect); conditions: FXR-bla HEK293T viability, CellTiter-Glo luminescence, 16 h; series mostly up to 62.6 µM
In short: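 Luminescence from CellTiter-Glo measures cytotoxicity in GeneBLAzer FXR-UAS-bla HEK 293T cells. Cells were exposed to compounds with 50 uM chenodeoxycholic acid (final) for 16 h at 37 C, in wells also used for the reporter readout.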

[5] = qHTS assay to identify small molecule agonists of the vitamin D receptor (VDR) signaling pathway - cell viability counter screen (AID 743224); conditions: VDR-bla HEK293T viability, CellTiter-Glo luminescence, 16 h; series mostly up to 62.6 µM; note: nearly all actives have a fitted effect of over 50% in size; note: potency is the fitted concentration of half-maximal effect
In short: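 Compounds were pin-transferred onto VDR-bla cells plated 4 h earlier; following 16 h incubation at 37C, cell viability was quantified by CellTiter-Glo luminescence after 30 min at room temperature.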

[6] = qHTS assay to identify small molecule antagonists of the vitamin D receptor (VDR) signaling pathway - cell viability counter screen (AID 743225); conditions: VDR-bla HEK293T viability, CellTiter-Glo luminescence, 16 h; series mostly up to 61 µM; note: nearly all actives have a fitted effect of over 50% in size; note: potency is the fitted concentration of half-maximal effect
In short: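 Read-out: CellTiter-Glo luminescence measured 30 min after reagent addition at room temperature. Cells were VDR-bla HEK 293T exposed 16 h at 37C, 5% CO2, to compound with 3 nM final calcitriol agonist.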

[7] = qHTS assay to identify small molecule agonists of the NFkB signaling pathway (AID 1159509; active = well fitted curve in the direction sought with a large enough effect in the signal ratio in the repeat runs, not every such curve was filed as active; the % refers to the signal ratio); conditions: NFkB-bla ME-180 cells, beta-lactamase FRET ratio, 5 h; series mostly up to 61 µM
In short: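 Beta-lactamase reporter assay run in quantitative high-throughput format on an NF-kB-responsive ME-180 line, with 5 hr compound treatment and a FRET-based blue/green fluorescence readout.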

[8] = qHTS assay to identify small molecule agonists of the NFkB signaling pathway - cell viability counter screen (AID 1159515; calls by dose curve; note: nearly all actives have a fitted effect of over 55% in size); conditions: NFkB-bla ME-180 viability, CellTiter-Glo luminescence, 5 h; series mostly up to 61 µM
In short: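 Parallel cytotoxicity counter screen in ME-180 cells carrying an NFkB-response-element beta-lactamase reporter, 2,000 cells/well. Compound exposure lasted 5 hr at 37 C, 5% CO2. Cell viability was quantified by CellTiter-Glo luminescence.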

[9] = qHTS assay to identify small molecule agonists of the endoplasmic reticulum stress response signaling pathway - cell viability counter screen (AID 1159517; calls by dose curve;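 note: HeLa cells carrying an ER stress response element beta-lactamase reporter; nearly all actives have a fitted effect of over 50% in size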); conditions: ESRE-bla HeLa viability, CellTiter-Glo luminescence, 5 h; series mostly up to 61 µM
In short: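 After overnight attachment, ESRE-bla HeLa cells were treated with Tox21 library compounds for 5 hr. CellTiter-Glo luminescence, read 30 min post-addition at room temperature, reported viability.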

[10] = qHTS assay to identify small molecule antagonists of the retinoid-related orphan receptor gamma (ROR-gamma) signaling pathway - cell viability counter screen (AID 1159520); conditions: Tet-on RORgamma CHO cells viability, ATP luminescence, 16 h; series mostly up to 92.4 µM; note: nearly all actives have a fitted effect of over 50% in size; note: potency is the fitted concentration of half-maximal effect
In short: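 Cytotoxicity was read from cellular ATP (CellTiter-Glo luminescence) after 16 hr at 37 C with 1 uM doxycycline induction. The inducer was added 2 hr after compound transfer to Tet-on ROR gamma CHO cells.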

[11] = qHTS assay to identify small molecule agonists of the AP-1 signaling pathway - cell viability counter screen (AID 1159525; calls by dose curve; note: nearly all actives have a fitted effect of over 55% in size; note: potency is the fitted concentration of half-maximal effect); conditions: ME-180 AP-1-bla cells viability, ATP luminescence, 5 h; series mostly up to 76.8 µM
In short: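 Intracellular ATP by Cell Titer Glo luminescence (30 min, RT) in the same ME-180 AP-1-bla wells after the 5 h compound exposure at 37 °C. Normalised to tetra n-octyl ammonium bromide and DMSO controls.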

[12] = qHTS assay to identify small molecule antagonists of the peroxisome proliferator-activated receptor delta (PPARd) signaling pathway - cell viability counter screen (AID 743213); conditions: PPARd-bla HEK293H viability, CellTiter-Glo luminescence, 17 h; series mostly up to 62 µM; note: nearly all actives have a fitted effect of over 50% in size; note: potency is the fitted concentration of half-maximal effect
In short: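 CellTiter-Glo was added to PPARd-bla HEK293H wells following 17 h compound treatment in the presence of 300 nM L165041. Luminescence was recorded after 30 min at room temperature.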

[13] = target: Peroxisome proliferator-activated receptor delta (Homo sapiens) (UniProt Q03181); assay: qHTS assay to identify small molecule antagonists of the peroxisome proliferator-activated receptor delta (PPARd) signaling pathway (AID 743215; active = well fitted inhibition curve with a large enough effect in the signal ratio in the repeat runs, not every such curve was filed as active; the % refers to the signal ratio;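 note: cells stimulated with agonist L165041 at 300 nM final during compound exposure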); conditions: HEK293H PPARd-UAS-bla, beta-lactamase FRET ratio, antagonist, 17 h; series mostly up to 62 µM
In short: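 Plated HEK293H PPARd-bla cells rested 5 h at 37 C and 5% CO2. Compound, then agonist L165041 at 300 nM final, was added; 17 h at 37 C followed. Substrate loading, 2 h room temperature, fluorescence measured.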

[14] = target: Vitamin D3 receptor (Homo sapiens) (UniProt P11473); assay: qHTS assay to identify small molecule antagonists of the vitamin D receptor (VDR) signaling pathway (AID 743223; active = well fitted inhibition curve with a large enough effect in the signal ratio in the repeat runs, not every such curve was filed as active; the % refers to the signal ratio); conditions: VDR-UAS-bla HEK293T, beta-lactamase FRET ratio, 16 h; series mostly up to 61 µM
In short: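 Antagonist mode uses 1alpha,25-dihydroxyvitamin D3 at 3 nM final as stimulus. VDR-bla cells receive compounds in DMSO, incubate 16 h at 37C, then a beta-lactamase FRET substrate for 2 h at room temperature before fluorescence measurement.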

[15] = qHTS assay to identify small molecule agonists of the AP-1 signaling pathway (AID 1159526; calls by dose curve); conditions: ME-180 (cervical carcinoma) AP-1-bla reporter, beta-lactamase FRET ratio, 5 h; series mostly up to 76.8 µM
[16] = target: Bile acid receptor (Homo sapiens) (UniProt Q96RI1); assay: qHTS assay to identify small molecule antagonists of the farnesoid-X-receptor (FXR) signaling pathway (AID 743217; active = well fitted inhibition curve with a large enough effect in the signal ratio in the repeat runs, not every such curve was filed as active; the % refers to the signal ratio; note: potency is the fitted concentration of half-maximal effect); conditions: HEK293T FXR-UAS-bla, beta-lactamase ratio, CDCA-stimulated, 16 h; series mostly up to 62.6 µM
In short: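 Screen of the Tox21 10K library in quantitative HTS format using FXR-UAS-bla HEK 293T reporter cells. Agonist chenodeoxycholic acid, 50 uM final, added with compounds; 16 h incubation at 37 °C; beta-lactamase FRET fluorescence measured.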

[17] = target: Vitamin D3 receptor (Homo sapiens) (UniProt P11473); assay: qHTS assay to identify small molecule agonists of the vitamin D receptor (VDR) signaling pathway (AID 743222; calls by dose curve); conditions: HEK293T VDR-UAS-bla, beta-lactamase FRET ratio, 16 h; series mostly up to 63.5 µM
In short: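 Fluorescence from cleaved LiveBLAzer B/G FRET substrate served as readout. VDR-bla cells had been treated 16 h at 37C with test compounds in DMSO, following a 4 h settling period, and substrate was loaded for 2 h at RT.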

[18] = target: Nuclear receptor ROR-gamma (Homo sapiens) (UniProt P51449); assay: qHTS assay to identify small molecule antagonists of the retinoid-related orphan receptor gamma (ROR-gamma) signaling pathway (AID 1159521; note: nearly all actives have a fitted effect of over 50% in size; note: potency is the fitted concentration of half-maximal effect); conditions: Tet-on RORgamma CHO cells, RORE-luciferase, 16 h; series mostly up to 92.4 µM
In short: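 CHO Tet-on RORγ, RORE-luc reporter. Cpd 2 h pre-incubation, then dox hyclate 1 uM final, 16 h, 37 C/5% CO2. ONE-Glo luminescence; decrease = antagonist.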

[19] = target: Bile acid receptor (Homo sapiens) (UniProt Q96RI1); assay: qHTS assay to identify small molecule agonists of the farnesoid-X-receptor (FXR) signaling pathway (AID 743220; active = well fitted activation curve with a large enough effect in the signal ratio in the repeat runs, not every such curve was filed as active; the % refers to the signal ratio); conditions: HEK293T FXR-UAS-bla, beta-lactamase FRET ratio, 16 h; series mostly up to 62.6 µM
In short: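 FXR-UAS-bla HEK 293T cells carrying a UAS-driven beta-lactamase reporter were plated for 5 h at 37C/5% CO2, then exposed to DMSO-dissolved Tox21 10K compounds for 16 h at 37C. A LiveBLAzer B/G FRET substrate was loaded for 2 h at room temperature before fluorescence reading.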

Measured: Potency

Peroxisome proliferator-activated receptor delta (Homo sapiens), sequence (Q03181 whole entry, looked up): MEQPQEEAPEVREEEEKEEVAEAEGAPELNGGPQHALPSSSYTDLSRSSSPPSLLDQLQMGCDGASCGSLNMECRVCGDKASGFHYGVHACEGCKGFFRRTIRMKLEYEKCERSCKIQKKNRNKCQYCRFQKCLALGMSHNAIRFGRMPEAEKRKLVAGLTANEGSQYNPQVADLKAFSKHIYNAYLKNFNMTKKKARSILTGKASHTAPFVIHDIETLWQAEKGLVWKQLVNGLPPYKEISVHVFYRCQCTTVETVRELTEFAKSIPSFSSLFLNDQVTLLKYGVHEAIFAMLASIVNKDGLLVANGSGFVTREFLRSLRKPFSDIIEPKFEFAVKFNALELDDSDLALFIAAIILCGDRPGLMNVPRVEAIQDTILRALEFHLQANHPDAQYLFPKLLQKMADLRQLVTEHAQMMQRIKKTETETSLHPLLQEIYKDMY
Vitamin D3 receptor (Homo sapiens), sequence (P11473 whole entry, looked up): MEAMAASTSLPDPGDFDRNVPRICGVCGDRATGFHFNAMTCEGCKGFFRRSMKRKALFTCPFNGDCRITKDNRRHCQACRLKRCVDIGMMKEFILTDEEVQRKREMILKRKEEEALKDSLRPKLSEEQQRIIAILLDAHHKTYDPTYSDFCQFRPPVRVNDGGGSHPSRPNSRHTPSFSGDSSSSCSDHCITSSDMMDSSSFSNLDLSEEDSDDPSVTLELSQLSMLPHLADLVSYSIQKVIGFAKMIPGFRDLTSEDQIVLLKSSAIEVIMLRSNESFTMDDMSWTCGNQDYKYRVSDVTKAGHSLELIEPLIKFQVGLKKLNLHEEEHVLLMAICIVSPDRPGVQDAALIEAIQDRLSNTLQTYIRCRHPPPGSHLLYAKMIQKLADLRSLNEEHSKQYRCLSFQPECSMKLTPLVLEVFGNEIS
Bile acid receptor (Homo sapiens), sequence (Q96RI1 whole entry, looked up): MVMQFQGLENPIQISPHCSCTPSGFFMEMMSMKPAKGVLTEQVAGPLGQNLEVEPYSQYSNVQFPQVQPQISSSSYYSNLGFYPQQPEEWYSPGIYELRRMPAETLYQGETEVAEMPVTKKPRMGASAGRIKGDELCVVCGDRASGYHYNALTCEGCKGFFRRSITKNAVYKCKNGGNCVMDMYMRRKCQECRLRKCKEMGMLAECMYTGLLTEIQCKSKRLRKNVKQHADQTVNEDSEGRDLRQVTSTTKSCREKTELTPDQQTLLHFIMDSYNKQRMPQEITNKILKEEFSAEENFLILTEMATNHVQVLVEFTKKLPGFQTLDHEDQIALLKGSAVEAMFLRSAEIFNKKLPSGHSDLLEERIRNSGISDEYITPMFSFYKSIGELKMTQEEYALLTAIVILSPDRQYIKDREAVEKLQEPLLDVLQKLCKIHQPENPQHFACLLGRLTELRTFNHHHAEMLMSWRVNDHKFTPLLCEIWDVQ

C/C=C/C=C/C=O
not listed: [12] | [13] | [14] | [15] | [16] | [17] | [18] | [19]
inactive: all other assays above

Cc1cscn1
not listed: [3] | [16] | [17] | [18] | [19]
inactive: all other assays above

Cc1cccc(N(C)C(=S)Oc2ccc3c(c2)CCC3)c1
not listed: [13] | [18] | [19]
inactive: all other assays above

CCCCN1CCCC1C(=O)Nc1c(C)cc(C)cc1C (centres undefined)
inactive: [1] | [3] | [4] | [17] | [14] | [6] | [7] | [8] | [9] | [10]

CC(CN(C)C)C(C)(O)Cc1ccc(Cl)cc1 (centres undefined)
not listed: [11] | [12] | [16] | [18] | [19]
inactive: all other assays above

O=C1NCCN1CCO
not listed: [2] | [12] | [13] | [16] | [18] | [19]
inactive: all other assays above

COc1ccccc1Oc1c(NS(=O)(=O)c2ccc(C(C)(C)C)cc2)nc(-c2ncccn2)nc1OCCO
active: [18] 18.8 µM
not listed: [3] | [5] | [13] | [15] | [16] | [17] | [19]
inactive: all other assays above

C[C@@]12CCC[C@H]1[C@@H]1CC[C@H]3C[C@@H](O)CC[C@]3(C)[C@H]1CC2
active: [18] 13.3 µM
inactive: [2] | [12] | [19] | [4] | [6] | [7] | [8] | [9] | [10] | [11]

OC[C@H]1O[C@@H](n2cnc3c(=S)nc[nH]c32)[C@H](O)[C@@H]1O
active: [4] 16.8 µM | [5] 7.5 µM | [6] 8.49 µM
inactive: [2] | [14] | [7] | [8] | [9] | [10] | [11] | [15]

C=C(C)C(=O)OCCOCCOC(=O)C(=C)C
not listed: [3] | [17] | [18] | [19]
inactive: all other assays above

CCCCCCCCCCCCCCN(CCO)CCO
inactive: [17] | [7] | [8] | [9]
active: [1] 43.6 µM | [12] 49 µM | [16] 49 µM | [3] 43.6 µM | [5] 24.5 µM | [6] 43.6 µM | [10] 61.1 µM | [18] 30.6 µM | [11] 54.9 µM

O=C1CCCCCCCCCCOCCCCO1
not listed: [5] | [15] | [16] | [19]
inactive: all other assays above

O=[N+]([O-])c1ccc(Nc2ccc(Nc3ccccc3)c(S(=O)(=O)O)c2)c([N+](=O)[O-])c1
not listed: [11] | [12] | [13] | [14] | [15] | [16] | [19]
inactive: all other assays above

CCOC(=O)C1=C(C)NC(C)=C(C(=O)OC)C1c1cccc(Cl)c1Cl (centres undefined)
not listed: [2] | [5] | [6] | [10] | [14] | [17] | [19]
inactive: all other assays above

CCCCCC[C@@H](O)C/C=C\CCCCCCCC(=O)O
active: [2] 43.6 µM | [12] 49 µM
inactive: [16] | [14] | [5] | [7] | [8] | [9] | [10]

C[C@]1(Cn2ccnn2)[C@H](C(=O)O)N2C(=O)C[C@H]2S1(=O)=O
not listed: [2] | [4] | [13] | [14] | [15] | [16] | [17] | [18]
inactive: all other assays above

CC1CC(C)C(=O)C1=O (centres undefined)
not listed: [14] | [16] | [17] | [18] | [19]
inactive: all other assays above

CC(=O)[C@H]1[C@H](C#N)C[C@H]2[C@@H]3CC=C4C[C@@H](O)CC[C@]4(C)[C@H]3CC[C@@]21C
not listed: [3] | [11] | [12] | [14] | [15] | [17] | [19]
inactive: all other assays above

C/C=C\C/C=C/CCCCCCCCOC(C)=O
inactive: [1] | [2] | [12] | [4] | [7] | [8] | [9] | [18] | [11]
